Experimental data published in publication PMC4336329 (PLoS ONE, 2015).
Out of some 310,000 compounds screened, about 14,000 (4.5%) showed an effect of 50% or more. Effects have a minus sign here. The full list was thinned out, with strong results kept by preference.

These compounds were tested against human ether-à-go-go-related gene (hERG) potassium channel (human, UniProt Q12809) (assay: primary screen, population patch clamp on CHO cells stably expressing hERG; higher = less effect of the substance).
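Also: peak tail current of the secondary pulse compared with the same well before compound.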

human ether-à-go-go-related gene (hERG) potassium channel, sequence (Q12809 whole entry, looked up): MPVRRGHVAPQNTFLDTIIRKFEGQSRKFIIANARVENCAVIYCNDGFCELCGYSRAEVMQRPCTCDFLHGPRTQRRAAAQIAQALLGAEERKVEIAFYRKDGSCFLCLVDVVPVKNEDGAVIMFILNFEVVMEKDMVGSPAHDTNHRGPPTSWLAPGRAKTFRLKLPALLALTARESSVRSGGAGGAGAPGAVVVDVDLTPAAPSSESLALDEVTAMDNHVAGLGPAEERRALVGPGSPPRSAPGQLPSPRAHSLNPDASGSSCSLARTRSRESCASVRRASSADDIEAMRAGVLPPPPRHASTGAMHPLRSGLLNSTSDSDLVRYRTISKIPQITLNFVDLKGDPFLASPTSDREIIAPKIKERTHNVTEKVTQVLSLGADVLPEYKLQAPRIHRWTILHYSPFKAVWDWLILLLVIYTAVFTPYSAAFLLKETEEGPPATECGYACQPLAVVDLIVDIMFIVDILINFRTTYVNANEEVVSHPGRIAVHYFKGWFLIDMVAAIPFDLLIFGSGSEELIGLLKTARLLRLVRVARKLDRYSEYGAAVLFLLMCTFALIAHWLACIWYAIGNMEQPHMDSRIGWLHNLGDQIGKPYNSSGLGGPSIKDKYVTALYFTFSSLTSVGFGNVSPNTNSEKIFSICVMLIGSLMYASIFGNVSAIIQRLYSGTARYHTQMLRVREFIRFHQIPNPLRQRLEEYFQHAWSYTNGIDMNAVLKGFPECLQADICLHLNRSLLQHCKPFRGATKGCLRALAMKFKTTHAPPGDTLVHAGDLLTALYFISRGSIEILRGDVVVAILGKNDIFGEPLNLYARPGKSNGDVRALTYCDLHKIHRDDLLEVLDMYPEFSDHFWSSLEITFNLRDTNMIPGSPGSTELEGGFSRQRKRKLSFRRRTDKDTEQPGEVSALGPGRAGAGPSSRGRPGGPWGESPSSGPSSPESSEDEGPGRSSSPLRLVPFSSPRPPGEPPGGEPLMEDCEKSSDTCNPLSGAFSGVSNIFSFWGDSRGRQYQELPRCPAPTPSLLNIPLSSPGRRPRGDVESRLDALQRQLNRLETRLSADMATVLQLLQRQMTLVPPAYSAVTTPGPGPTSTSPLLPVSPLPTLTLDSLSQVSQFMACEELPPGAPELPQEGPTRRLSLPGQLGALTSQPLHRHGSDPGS

SMILES	hERG current change (%, negative = inhibition) at 10uM [%]
O=C(O)/C=C/C(=O)NC1CC1	41.9
Cn1c(SCC(=O)NC2CC2)nnc1-c1cccc(NC(=O)c2ccccc2F)c1	-3.11
CCOc1ccc(CCNC(=O)C2CCN(c3nnc(-n4cccc4)s3)CC2)cc1	-0.834
CSc1nnc(CNS(=O)(=O)c2ccc(F)cc2)n1C	19.7
O=[N+]([O-])c1ccc(Oc2c(F)c(F)nc(N3CCCC3)c2F)cc1	-19.7
Cc1nc(N2CCN(C(=O)c3ccco3)CC2)c(C#N)c2c1CCCC2	3.21
O=C(Nc1cccc(C(F)(F)F)c1)Oc1ccc(Cl)c2cccnc12	9.96
COc1ccc(NC(=O)N2CCN(c3ccc([N+](=O)[O-])cc3)CC2)cc1	-36.9
O=C(NCc1ccc2c(c1)OCO2)Nc1ccc(Cl)cc1	5.12
CC(C)CCN1CCN(Cc2nc3ccccc3s2)CC1CCO (stereo not shown)	-41.4
Cc1cccc(NC(=O)NCCN2CCN(c3ccccc3)CC2)c1C	-9.69
O=C(CSc1nc2c(sc3ccccc32)c(=O)n1CCCN1CCCC1)NCC1CCCO1 (stereo not shown)	-61.6
CCN(CC)CCC(C)OC(c1ccccc1)c1ccccc1.O=C(O)CC(O)(CC(=O)O)C(=O)O (stereo not shown)	-52.2
CCOc1ccc(C2c3[nH]c4ccccc4c3CCN2CCCn2cccn2)cc1 (stereo not shown)	-68.7
CCn1cc(CN2CCCC(C(=O)Nc3ccc(-c4nc5ccccc5[nH]4)cc3)C2)c(C)n1 (stereo not shown)	-21
COc1ccc(/C(N)=N/OC(=O)Cc2ccc(C)cc2)cc1	9.68
CC(C)CCN1CCN(Cc2cccn2-c2cccnc2)CC1CCO (stereo not shown)	-32.5
COc1ccc(C2c3[nH]c4ccccc4c3CCN2CCCn2cccn2)c(F)c1 (stereo not shown)	-3.85
Cn1cc(CN2CCC(C(=O)Nc3ccc(Oc4ccccc4F)cc3)CC2)cn1	-65.6
Cc1cc2oc(=O)cc(CN3CCN(Cc4ccccc4)CC3)c2cc1O	-53.3
O=C(Nc1c(C(=O)N2CCOCC2)oc2ccccc12)c1ccccc1Cl	0.111
CS(=O)(=O)N(Cc1ccccc1)c1ccc(C(=O)Nc2cccnc2)cc1	-5.96
